EWS-Fli inh: inhibitors of EWS/Fli oncoprotein transcriptional activity. inhibition, % at 12.6 µM. A673 NR0B1-luciferase reporter, viability-normalised. AID 651661. actives 0.67% (n = 350,000);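 active means mean inhibition of at least 50% after viability correction, with every replicate also passing that limit; inconclusive means mean reaches 50% but only one of two replicates passes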;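 further: firefly luciferase signal divided by Alamar Blue viability fluorescence both relative to DMSO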
PAX8 reporter: PAX8 transcriptional activity inhibition. RMG-I TPO-luciferase reporter, SteadyGlo, 24 h. inhibition, % at 12.6 µM. actives 1.2% (n = 360,000). AID 652154;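 active means mean replicate inhibition at least 60% with every replicate also reaching 60%; inconclusive means only one of the two criteria is met; inactive means mean below 60% and not all replicates reaching 60%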;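 further: luciferase light reporting Pax8 driven TPO promoter activity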
GAA850 FXN act: frataxin GAA850 promoter activation; HEK293 lucGAA850 FXN promoter luciferase reporter, 24 h; percent of 10 µM SAHA response; activation, % at 6 µM; actives 0.56% (n = 360,000);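 active means activation above the average of all compounds screened plus 3 SD, cutoff fixed separately per campaign, cut at about 7.5% in these data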
F508del corr: CFTR F508del correction in bronchial cells; CFBE cells, YFP halide quenching; stimulated with forskolin plus potentiator P3; % fluorescence drop versus neutral controls; activity (quench increase), % at 7.58 µM; actives 0.36% (n = 350,000);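 active means mean added fluorescence quench of at least 8% versus neutral control, with both replicates also reaching 8%; inconclusive means only one of the mean or replicate conditions met; inactive means mean below 8% and not both replicates reaching 8%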;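 further: cells transiently co-express mutant CFTR-F508del with the halide-sensitive YFP; corrector assay measuring rescue of mutant channel to the surface after 24 h compound exposure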
HIV Env fusion: blocks HIV Env-driven cell-cell fusion; HeLa-JRFL Env/CEM21 cell fusion, luciferase; inhibition, % at 12.3 µM; actives 1.1% (n = 360,000); AID 651610;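 active means mean replicate inhibition score of at least 50 and every replicate individually at or above 50; inconclusive means only one of the two criteria met; inactive means mean below 50 and not all replicates reaching 50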
Hits are given with their value; i = inactive; ? = inconclusive; nt = no result given; ! = a repeat was not active; [ ] = another dose, or the depositor's remark. Only some compounds are listed: those with a hit (about 2.5% of all), similar ones and a draw of the others.

SMILES	EWS-Fli inh	PAX8 reporter	GAA850 FXN act	F508del corr	HIV Env fusion
O=C(c1cccc(S(=O)(=O)N2CCN(c3ccc(F)cc3)CC2)c1)N1CCCC(C(F)(F)F)C1 (centres undefined)	i	i	i	10.0	nt
CCc1ccc(-c2nc(C(N)=O)c3[nH]c(=O)n(-c4ccccc4OC)c3n2)cc1	63	i	i	8.9	i
Cc1ccc(C)c(S(=O)(=O)N2CCCCC2CCNC(=O)C(=O)NC2CCCC2)c1 (centres undefined)	i	i	i	i	i
COc1ccc2cc(CN(CC3CCCO3)C(=S)Nc3ccccc3)c(=O)[nH]c2c1 (centres undefined)	i	i	i	10	i
C[C@@H]1CCCCO[C@H](CN(C)Cc2ccncc2)[C@H](C)CN([C@@H](C)CO)C(=O)c2cc(NC(=O)c3ccccc3)ccc2O1	58	70	nt	i	i
C[C@H](CO)N1C[C@H](C)[C@H](CN(C)C)Oc2ncc(C#Cc3ccccc3)cc2C1=O	i	i	nt	i	nt
O=C(Nc1ccccc1N1CCOCC1)C1=NN(c2ccccc2)C(=O)CC1	i	i	i	i	i
C[C@@H]1CN([C@@H](C)CO)S(=O)(=O)c2ccc(-c3ccc(C#N)cc3)cc2O[C@@H]1CN(C)Cc1cccc(F)c1	i	63.5	nt	i	i
C[C@@H]1CCCCO[C@@H](CN(C)CC2CCCCC2)[C@H](C)CN([C@@H](C)CO)C(=O)c2cc(NC(=O)Nc3cccc4ccccc34)ccc2O1	93.8	i	nt	i	i
C[C@@H]1CN([C@H](C)CO)C(=O)c2cc(NS(=O)(=O)c3ccc(F)cc3)ccc2O[C@@H]1CN(C)S(=O)(=O)c1ccc(F)cc1	i	i	nt	i	i
CCOc1ccc(C(=O)C(CN2CCOCC2)c2ccccc2)cc1 (centres undefined)	nt	96.8	i	nt	i
O=C(/C=C/c1cccnc1)c1ccc(F)c(F)c1	nt	i	i	i	i
COc1ccc(CN(C)C[C@@H]2OCCCC[C@H](C)Oc3ccc(NC(=O)CCCN(C)C)cc3C(=O)N([C@H](C)CO)C[C@@H]2C)cc1	i	i	nt	i	i
CN1C/C(=C/c2ccccc2[N+](=O)[O-])C(=O)/C(=C\c2ccccc2[N+](=O)[O-])C1	72	nt	i	i	i
C[C@@H]1CN([C@H](C)CO)C(=O)c2cc(NC(=O)Nc3cccc4ccccc34)ccc2O[C@@H](C)CCCCO[C@H]1CN(C)Cc1ccccc1	74.1	i	nt	i	i
CCN(C[C@H]1N[C@@](CC)(C(=O)OC)[C@H]2C(=O)N(Cc3ccccc3)C(=O)[C@@H]12)C(=O)c1ccc(C(C)(C)C)cc1	i	82	i	i	?
C[C@H]1CN([C@@H](C)CO)C(=O)c2cc(C#CC3CCCC3)cnc2O[C@@H]1CN(C)S(C)(=O)=O	i	nt	nt	i	i
CCN(C[C@H]1N[C@@](C)(C(=O)OC)[C@H]2C(=O)N(Cc3ccccc3)C(=O)[C@@H]12)C(=O)c1ccc(C(C)(C)C)cc1	i	i	i	i	69
CCc1ccc(-c2nc(CSCC(=O)N3CCN(c4ccccn4)CC3)c(C)o2)cc1	nt	i	i	nt	85.6
Cc1cc(C(=O)c2ccccc2)cc(C)c1O	i	i	i	11	i
COc1cccc(S(=O)(=O)N2CCCCN3[C@H](CO)[C@H](c4ccc(C#CC(C)C)cc4)[C@@H]3C2)c1	i	71	nt	i	nt
COC(=O)c1ccc(/C=C/c2c(-c3ccc(OC)cc3)oc3ccc(N4CCOCC4)cc23)cc1	i	i	i	9.6	i
COc1cc(OC)c(OC)cc1/C=C1\CC(C)C/C(=C\c2cc(OC)c(OC)cc2OC)C1=O (centres undefined)	i	74.1	i	i	i
O=C(Cc1ccccn1)N[C@H]1CC[C@H](CCn2cc(-c3ccccc3)nn2)O[C@H]1CO	i	i	nt	i	i
COc1cccc(S(=O)(=O)Nc2ccc3c(c2)C(=O)N(C)[C@@H]2CC[C@@H](CC(=O)O)O[C@@H]2CO3)c1	i	i	nt	i	i
SMILES	EWS-Fli inh	PAX8 reporter	GAA850 FXN act	F508del corr	HIV Env fusion
COc1ccccc1CNC(=O)C[C@H]1C[C@@H]2c3cc(NS(=O)(=O)c4ccc(F)cc4)ccc3O[C@@H]2[C@@H](CO)O1	i	i	nt	i	55[16.7 µM]
C[C@H](CO)N1C[C@H](C)[C@@H](CN(C)Cc2ccc(Oc3ccccc3)cc2)Oc2c(NC(=O)CCCCCC(=O)Nc3ccccc3N)cccc2C1=O	i	63.4	nt	i	nt
O=C(NCCCN1CCOCC1)c1cc(S(=O)(=O)N2CCOCC2)c(Cl)cc1Cl	i	i	i	9.0	i
C[C@H](CO)N1C[C@H](C)[C@@H](CN(C)C(=O)Nc2ccc3c(c2)OCO3)OCc2ccccc2-c2ccccc2C1=O	i	i	nt	i	i
C[C@@H]1CN([C@@H](C)CO)C(=O)Cc2cc(NC(=O)C3CC3)ccc2O[C@H]1CN(C)Cc1ccc(-c2ccccc2)cc1	i	91	nt	i	i
CC(=O)N(C1=C(N)C(=O)c2ccccc2C1=O)C(C)C	i	i	i	i	i
COc1ccccc1C#Cc1ccc2c(c1)O[C@@H](CN(C)Cc1cccnc1)[C@H](C)CN([C@H](C)CO)S2(=O)=O	i	83.7	nt	8.2	nt
C[C@@H]1CCCCO[C@H](CN(C)S(=O)(=O)c2ccc(Cl)cc2)[C@H](C)CN([C@H](C)CO)C(=O)c2cc(NS(=O)(=O)c3ccc(F)cc3)ccc2O1	i	i	nt	i	i
Cc1c(C(=O)N(C)C)sc2nc(-c3ccccn3)[nH]c(=O)c12	nt	nt	i	nt	nt
COc1ccc(/C=C2\CN(Cc3ccccc3)C/C(=C\c3ccc(OC)cc3OC)C2=O)c(OC)c1	nt	92.9	i	nt	i
C[C@@H]1CCCCO[C@@H](CN(C)Cc2ccc3c(c2)OCO3)[C@@H](C)CN([C@@H](C)CO)C(=O)c2cc(NC(=O)Nc3ccc(C(F)(F)F)cc3)ccc2O1	i	77	nt	i	?
CN1CC(=O)N2[C@H]3c4ccccc4OC[C@@H]3[C@H](c3ccccc3)[C@]2(C)C1=O	i	i	i	i	i
Cc1ccc(S(=O)(=O)N2CCN(C(=O)Cc3ccc(S(=O)(=O)N4CCOCC4)s3)CC2)cc1	nt	i	i	i	i
Cc1noc(C)c1NC(=O)Nc1ccc2c(c1)C(=O)N([C@H](C)CO)C[C@@H](C)[C@H](CN(C)C(=O)Nc1ccc(F)cc1)OCCCC[C@@H](C)O2	i	i	nt	i	i
CCCCCCCCCCCCCCCC[n+]1cccc(C(=O)N(CC)CC)c1	i	64	i	i	i
COc1cc(OC)c(C(=O)O/N=C(\N)c2ccccn2)cc1OC	i	i	i	i	i
C=CCSc1nnc(NC(=O)C2CC(=O)N(c3ccc4c(c3)OCCO4)C2)s1 (centres undefined)	i	80.6	i	i	i
CC(=O)N1[C@H](C(=O)N2CCCCC2)[C@@H](CO)[C@@H]2Cn3c(ccc(C4=CCCCC4)c3=O)[C@@H]21	i	i	nt	i	nt
C/C=C/c1cnc2c(c1)C(=O)N([C@@H](C)CO)C[C@H](C)[C@@H](CN(C)C(=O)c1ccc3c(c1)OCO3)O2	i	nt	nt	i	i
C[C@@H]1CN([C@@H](C)CO)C(=O)Cc2cc(NC(=O)Nc3ccc4c(c3)OCO4)ccc2O[C@H]1CN(C)CC1CCCCC1	i	83	nt	i	i
